# Screens deposited in PubChem BioAssay by several laboratories.
# Rows were chosen to be rich in hits. Some 4.1% of all compounds tested hit in one or more screens of this group.
# Jurkat NFkB inh – lowers PMA/ionomycin-induced NF-kB signal in Jurkat cells. 330,000 compounds, 0.53% hits. inhibition, % at 4 µM. PMA/ionomycin-induced NF-kB luciferase reporter, luminescence. AID 435003; in the data active = inhibition above about 50%
# 697 NFkB inh – inhibitors of the PMA/ionomycin-induced NF-kB reporter in 697 B cells | inhibition, % at 4 µM | 697 B-cell NF-kB luciferase reporter, 16 h | 330,000 compounds, 0.33% hits; in the data active = inhibition above about 35%
# Gli-Sufu block – antagonists of Gli-Sufu signaling. inhibition, % at 5 µM. Sufu-KO-LIGHT fibroblasts, Gli luciferase reporter luminescence. AID 588413. 340,000 compounds, 0.74% hits;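 active = inhibition above about 55%, limit read from the data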;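 note: 0% = DMSO-treated cells and 100% = wells with medium but no cells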
# Mdm2 MdmX PPI – disrupts the human Mdm2-MdmX interaction; O15151+Q00987; SaOS-2 split-luciferase Mdm2/MdmX complementation, luminescence; inhibition, % at 8 µM; 330,000 compounds, 3% hits; AID 485346;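 active = inhibition of at least 50% at 8 µM in the primary screen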
# Target sequence (O15151 whole entry, looked up): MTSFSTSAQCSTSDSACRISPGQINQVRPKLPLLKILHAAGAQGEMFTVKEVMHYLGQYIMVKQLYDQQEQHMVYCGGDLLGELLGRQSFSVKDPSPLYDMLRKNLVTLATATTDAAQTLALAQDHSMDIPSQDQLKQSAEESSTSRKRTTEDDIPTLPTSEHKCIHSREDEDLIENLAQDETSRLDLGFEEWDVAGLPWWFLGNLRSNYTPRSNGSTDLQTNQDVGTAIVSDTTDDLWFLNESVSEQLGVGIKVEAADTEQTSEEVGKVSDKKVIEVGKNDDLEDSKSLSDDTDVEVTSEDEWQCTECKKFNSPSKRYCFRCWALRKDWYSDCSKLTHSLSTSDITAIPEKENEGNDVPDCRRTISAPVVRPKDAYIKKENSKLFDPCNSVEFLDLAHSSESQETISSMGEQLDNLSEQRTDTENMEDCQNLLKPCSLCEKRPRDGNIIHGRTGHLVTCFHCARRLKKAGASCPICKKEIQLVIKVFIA
# Target sequence (Q00987 whole entry, looked up): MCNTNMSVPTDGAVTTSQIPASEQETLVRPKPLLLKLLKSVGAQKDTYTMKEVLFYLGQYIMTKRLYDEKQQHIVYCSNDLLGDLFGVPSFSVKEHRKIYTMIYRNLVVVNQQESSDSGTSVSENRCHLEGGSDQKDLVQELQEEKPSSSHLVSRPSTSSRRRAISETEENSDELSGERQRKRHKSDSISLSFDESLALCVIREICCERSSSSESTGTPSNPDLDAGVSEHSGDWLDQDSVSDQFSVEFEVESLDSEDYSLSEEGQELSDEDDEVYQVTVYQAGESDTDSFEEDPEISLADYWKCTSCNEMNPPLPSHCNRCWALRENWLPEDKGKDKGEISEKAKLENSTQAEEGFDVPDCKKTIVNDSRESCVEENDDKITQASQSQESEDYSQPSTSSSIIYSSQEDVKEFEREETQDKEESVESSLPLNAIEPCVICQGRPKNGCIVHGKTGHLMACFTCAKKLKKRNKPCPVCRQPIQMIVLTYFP
# aSyn 5UTR inh – MLPCN primary screen, SNCA 5' untranslated region; alpha-synuclein 5'UTR reporter, inhibitor activity; inhibition, % (tested at 7.5 µM); 300,000 compounds, 0.82% hits; AID 1813; in the data active = inhibition above about 60%;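 note: H4 neuroglioblastoma cells stably carrying SNCA 5'UTR luciferase fusion; 0% = DMSO wells and 100% = positive control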
# KLF5 inh – suppresses KLF5 promoter-driven expression; DLD-1 KLF5 promoter-luciferase reporter, luminescence; inhibition, % at 5 µM; 290,000 compounds, 0.23% hits; AID 1700;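 active = inhibition above a per-plate limit of that plate's mean compound inhibition plus 3 SD, cut at about 60% in these data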;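 note: 0% = DMSO wells and 100% = LY294002 at 200 µM; higher means less KLF5 promoter-driven luciferase light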
# Mdm2-MdmX conf – human Mdm2/MdmX binding inhibition, confirmed; shares compounds with Mdm2 MdmX PPI; luminescent assay; inhibition, % at 8 µM; 10,000 compounds, 55% hits; AID 489028; in the data active = inhibition above about 40%
# FLuc counter – counter-screen for Mdm2/MdmX inhibitors: full-length luciferase; SaOS-2 full-length luciferase counterscreen, luminescence; shares compounds with Mdm2 MdmX PPI; inhibition, % at 8 µM; 6,200 compounds, 77% hits;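 active = mean inhibition at 8 µM reaching about 37%, which flags the compound as non-specific, limit read from the data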;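 note: p53-null SaOS-2 cells with luciferase driven by a doxycycline-inducible promoter; compound on cells about two nights before reading with doxycycline added after day one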
# Active calls of the source: *; . = no result shown.
SMILES,Jurkat NFkB inh,697 NFkB inh,Gli-Sufu block,Mdm2 MdmX PPI,aSyn 5UTR inh,KLF5 inh,Mdm2-MdmX conf,FLuc counter
O=c1oc2cc(Oc3c([N+](=O)[O-])cc(C(F)(F)F)cc3[N+](=O)[O-])ccc2c2c1CCCC2,-5,-2,7,67*,-7,-11,14,.
Cc1ccc(NC(=O)COC(=O)c2ccc(Cl)nc2)cc1S(=O)(=O)N1CCCCC1,6,3,-5,5,.,.,.,.
C[C@H]1CN([C@@H](C)CO)C(=O)c2cccc(NC(=O)Nc3ccc(C(F)(F)F)cc3)c2O[C@@H]1CN(C)Cc1ccc(Cl)c(Cl)c1,-37,-10,5,72*,.,.,49*,75*
Cc1cccc(NC(=O)CC2C(=O)NCCN2C(=S)Nc2ccccc2)c1 (centres undefined),-6,-7,0,-2,-13,11,.,.
Cc1cc(C2(c3ccc(O)c(C)c3)C(=O)Nc3ccccc32)ccc1O,-15,-3,-12,57*,40,-7,39,.
O=C1C=C(c2cnc3ccccc3c2)C[C@@H](c2ccc3c(c2)OCO3)C1,3,5,-7,24,.,.,.,.
Cc1cc2sc3nc(=O)n(-c4ccccc4)c(=O)n3c2cc1C,-121,-69,-91,-92,-160,-101,.,.
CN(Cc1ccco1)c1ncnc2ccc(-c3ccc4c(ccn4C)c3)cc12,44,-27,19,51*,.,.,53*,66*
Cc1cc(Sc2nnc(N)s2)c2ccccc2n1,39,-27,-12,50*,-56,18,36,15
CC1CCC(NC(=O)c2cc(Cl)nc3ccccc23)CC1 (centres undefined),-30,-24,-28,-19,.,.,.,.
CS(=O)(=O)c1ccc2nc(NC(=O)Nc3ccc(Cl)cc3)sc2c1,1,6,-3,50*,-1,1,23,.
O=C(c1ccc(OCCN2CCCCC2)cc1)c1c(-c2ccc(O)cc2)sc2cc(O)ccc12,15,4,5,65*,-8,.,31,.
C=CCn1c(O)c(C2=c3ccccc3=NC2=O)sc1=Nc1ccc(O)cc1,9,-11,2,78*,-4,.,1,.
FC(F)(F)c1cccc(NC(=S)NNC(=S)Nc2ccc(Cl)cc2)c1,2,18,.,80*,2,-20,26,.
CCc1nn(CC(=O)NCc2cccnc2)c(=O)c2cc3occc3n12,5,7,18,8,9,-23,.,.
CCNC(=O)n1cc(-n2cncn2)c(-c2ccc(Cl)cc2)n1,-2,-17,0,-2,1,-10,.,.
COc1cc(C(=O)OC(C)c2ccc(F)cc2)ccc1OCC(=O)N1CCOCC1 (centres undefined),1,14,11,-17,.,.,.,.
CC(C)c1ccc(C(=O)NC(=S)Nc2ccc3[nH]c(=O)[nH]c3c2)cc1,-2,18,2,38,-1,-19,.,.
CC1CN(Cc2ccccc2)C(C)CC1O (centres undefined),-2,14,-22,13,-27,-4,.,.
COc1cc(OC)c2c(-c3ccccc3)cc(=O)oc2c1C(CCN1CCCCC1)c1ccc(N(C)C)cc1 (centres undefined),25,2,20,79*,-5,.,16,.
CCOc1ccc(S(=O)(=O)N2CCCC(C(=O)NCc3cccnc3)C2)cc1 (centres undefined),3,17,17,-10,-4,-31,.,.
O=C(Nc1nc(-c2ccc(-c3ccccc3)cc2)cs1)C1=COCCO1,-8,-16,-5,65*,-35,-25,57*,41*
COc1ccc(-n2cc(-c3ccccc3)c3c(N4CCOCC4)ncnc32)cc1,39,22,15,74*,36,-3,62*,80*
O=C(COC(=O)/C=C/c1ccccc1[N+](=O)[O-])NCC(F)(F)F,1,-2,1,8,-29,-23,.,.
CNc1nc(-c2ccc3c(c2)CCN3C(=O)CC(C)(C)C)c(C)s1,-21,-26,-24,-16,-118,-13,.,.
SMILES,Jurkat NFkB inh,697 NFkB inh,Gli-Sufu block,Mdm2 MdmX PPI,aSyn 5UTR inh,KLF5 inh,Mdm2-MdmX conf,FLuc counter
Cc1cc(OC2CCCCC2)nc(NCc2ccccc2)n1,28,-21,3,50*,18,-27,31,.
CC(C)=CCC/C(C)=C/CNC(=O)CC1C[C@H](C(=O)N(C(C)C)C(C)C)[C@@]2(C)c3[nH]c4ccccc4c3CCN2C1=O (some centres undefined),9,1,0,53*,.,.,-10,.
CC(=O)N(c1cccc(Cl)c1)c1nc(C)cc(C)c1C#N,-11,5,4,10,27,3,.,.
Cc1ccc(-c2cc(C(=O)Nc3cc(C)ccc3O)no2)cc1,.,.,-17,.,-183,-61,.,.
Nc1c(N(C(=O)Nc2ccc(Cl)c(Cl)c2)C2CCCC2)c(=O)[nH]c(=O)n1Cc1ccccc1,3,23,-8,78*,33,-11,18,.
N#CNc1nc(O)cc(=O)[nH]1,-6,-9,4,-15,-5,-15,.,.
Cc1ccc2nc(N(CCCN(C)C)C(=O)c3ccc(S(=O)(=O)N4CCc5ccccc5C4)cc3)sc2c1,10,4,12,100*,88*,-16,52*,14
O=C(CNc1cccc2ccccc12)N/N=C/C(Br)=C/c1ccccc1,49,-129,1,59*,-14,-12,37,47*
Cn1cc([N+](=O)[O-])c(C(=O)Nc2cc(Oc3cccnc3)cc([N+](=O)[O-])c2)n1,38,29,5,82*,61,1,7,.
CCN(CC)Cc1c(O)ccc2c([N+](=O)[O-])c(C)n(-c3ccc(OC)cc3)c12,28,-36,-3,71*,-17,0,82*,51*
Oc1ccc(Nc2nc(-c3ccccc3F)nc3ccccc23)cc1,-19,27,3,21,28,-17,.,.
CCCCC(=O)OCC(=O)Nc1ccc(C)c(F)c1,5,12,8,9,13,-5,.,.
CC(=O)Nc1nc(-c2ccc3c(c2)CCN3C(=O)C2CC2)c(C)s1,-19,-27,-20,95*,-255,-40,93*,51*
Cc1ccc(CNC(=O)COC(=O)c2ccc(S(=O)(=O)N(C)C)cc2)cc1,0,1,-12,-25,-1,-13,.,.
Brc1ccc(N=Nc2ccc3ccccc3n2)cc1,47,-127,-27,79*,95*,-31,72*,48*
COc1ccc(Nc2c3c(nc4c(-c5ccccc5)c(C)nn24)CCC3)cc1,1,11,0,52*,30,-36,22,.
CCOc1ccc(NC(=O)COC(=O)C23CC4CC(CC(C4)C2)C3)c([N+](=O)[O-])c1,6,7,-7,9,22,-8,.,.
CC(C)N1CCc2c(sc(NC(=O)c3ccc4ccccc4c3)c2C(N)=O)C1,-17,-48,21,41,-97,-25,.,.
